KB-3-1 cytotox: KB-3-1 parental cell cytotoxicity. KB-3-1 viability, CellTiter-Glo ATP luminescence, 72 h. Potency, µM (highest dose often 46.1 µM), usual class: cytotoxic. 1.4% of 400,000 active; note: nearly all actives have a fitted effect of over 60% in size
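Parental KB-3-1 viability, qHTS format: 72 h compound exposure, 37 °C; CellTiter-Glo; media-only wells and DMSO plates as controls; concentration-effect fits on corrected data.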
DT40 TDP1 CPT: DT40-hTDP1 cell growth loss with CPT; 12% of 420,000 active; chicken DT40 Tdp1-/-;hTDP1 cells + 20 nM CPT, ATP luminescence, 48 h; AID 686979; Potency, µM (doses to about 46.2 µM), usual class: inhibitors; note: nearly all actives have a fitted effect of over 55% in size
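Chicken DT40 Tdp1-/- cells stably complemented with human TDP1 were seeded at 400 cells/well in medium containing 20 nM camptothecin, exposed to pin-transferred compounds, and grown at 37 °C for at least 48 hr. Viability was read as ATP luminescence.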
KB-V1 MDR tox: KB-V1 MDR subline cytotoxicity | KB-V1 MDR cells viability, CellTiter-Glo, 72 h | Potency, µM (titrated, usually from 46.1 µM), actives largely listed as cytotoxic | 3.4% of 400,000 active; note: nearly all actives have a fitted effect of over 60% in size
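Compound-treated KB-V1 multidrug-resistant cells, 72 h, 37 degrees C; viability by CellTiter-Glo. Fitted qHTS curves give the values.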
HT1080NT lethal: kills 2HG-producing HT-1080-NT fibrosarcoma cells; HT-1080-NT fibrosarcoma viability, CellTiter-Glo ATP luminescence, 48 h; Potency, µM (doses to about 46.1 µM), hits mostly cytotoxic; 1.6% of 360,000 active;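 note: NT is the 2HG producing partner of a matched IDH1 knockdown line; nearly all actives have a fitted effect of over 55% in size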
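Luminescent CellTiter-Glo readout after 48 hours of compound exposure at 37 degrees C defined viability of HT-1080-NT cells. Activity was normalized to DMSO wells and cell-free media wells; concentration-response curves were fitted and assigned curve classes.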
HT1080 IDH1KD tx: HT-1080 IDH1 knockdown cell toxicity (counter line) | Potency, µM (highest dose often 46.1 µM), usual class: cytotoxic | 2% of 360,000 active | AID 686971 | HT-1080 IDH1 knockdown viability, ATP luminescence, 48 h
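% activity derives from luminescence (CellTiter-Glo), normalised to DMSO and no-cell wells. HT-1080-IDH1KD cells, 750/well, had 48 h compound exposure at 37 °C.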
TDP1 cell noCPT: qHTS for Inhibitors of human tyrosyl-DNA phosphodiesterase 1 (TDP1): qHTS in cells in absence of CPT. DT40 Tdp1-/- hTDP1 cells, no CPT, ATP luminescence, 48 h. Potency, µM (series often up to 46.2 µM), hits mostly inhibitors. 15% of 420,000 active; note: nearly all actives have a fitted effect of over 55% in size
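Luminescent ATP content (CellTiter-Glo) served as the growth readout. Knockout chicken DT40 cells expressing human TDP1 were exposed to compounds without camptothecin for a minimum 48 hr at 37 °C.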
Hits are given with their value; . = inactive; ? = inconclusive; / = no result shown; [ ] = dose if it differs, or a comment. This is a sample that favours compounds with a hit; in the whole collection about 19% have one here. Calls come from the whole dose curve; as a rule, active = well fitted curve in the direction sought with a large enough effect; inconclusive = small, poorly fitted or top-dose-only effect, or another doubt; inactive = no such curve, though single readings can be large; an effect the other way counts as inactive or inconclusive.

SMILES | KB-3-1 cytotox | DT40 TDP1 CPT | KB-V1 MDR tox | HT1080NT lethal | HT1080 IDH1KD tx | TDP1 cell noCPT
O=C(Cn1c(C(=O)N2CCN(C3CCCC3)CC2)cc2sccc21)c1ccccc1 | . | 18µM | . | . | . | ?
N#CC(C#N)=C1C(=O)N(CCN2CCCCC2)c2ccccc21 | . | 16.4µM | . | . | . | 18.4µM
COc1ccc(NC(=O)CS(=O)c2ccc(Br)cc2)cc1 (stereo unspecified) | . | . | . | . | . | .
O=C1c2ccccc2C(c2nnnn2-c2ccc3c(c2)OCCO3)N1Cc1ccc(F)cc1 (stereo unspecified) | . | ? | ? | . | . | ?
O=C(NCCc1ccc(Cl)cc1)c1ccc2c(c1)N(Cc1ccccc1)CCS2 | . | 16µM | . | / | / | ?
CC(=O)Nc1ccc(Nc2nc(Nc3ccc(Cl)cc3)nc(N3CCOCC3)n2)cc1 | . | 1.26µM | . | / | / | 0.794µM
C[C@@H]1CCCCO[C@H](CN(C)Cc2ccc3c(c2)OCO3)[C@H](C)CN([C@@H](C)CO)C(=O)c2cc(NC(=O)c3ccccc3)ccc2O1 | . | 26µM | . | ? | ? | 21µM
Cc1ccc(S(=O)(=O)N(C)CCCC(=O)Nc2ccc(C)cc2C)cc1 | . | . | 20.6µM | . | . | ?
CC(Oc1ccc(Cl)cc1Cl)c1nc(-c2ccc(NC(=O)c3cccnc3)cc2)no1 (stereo unspecified) | . | 5.8µM | . | ? | 7.31µM | 5.8µM
Nc1c(-c2ccc(C(F)(F)F)cc2)nc2ncccn12 | . | . | . | . | . | ?
COc1ccc(NC(=O)CC2C(=O)N(c3ccccc3)C(=O)N2C2CCCCC2)cc1 (stereo unspecified) | . | . | . | / | / | .
Cc1cccc(OCc2nc3c4c(ncn3n2)-c2ccccc2CC42CCCC2)c1 | . | ? | ? | . | . | .
Cc1ccc(C(c2c(O)cc(C)n(Cc3ccco3)c2=O)N2CCC(C)CC2)cc1 (stereo unspecified) | . | . | . | / | / | .
Cc1cc(Cl)ccc1Nc1nc(NCc2ccco2)nc2nccnc12 | . | ? | . | / | / | ?
CCCN1CNc2c(c(=O)[nH]c(=S)n2CCC(C)(C)C)C1 | / | ? | / | . | . | 13µM
CO[C@H]1[C@H](NC(=O)c2ccsc2)c2ccccc2C12CCN(Cc1c(O)ccc3ccccc13)CC2 | / | . | / | / | / | .
Cc1cccc(CNC(=O)CCCN2C(=O)CCn3nc(-c4cn(C)c5ccccc45)cc32)c1 | ? | 23µM | . | / | / | ?
C[C@]12c3[nH]c4ccc(Cl)cc4c3CCN1C(=O)[C@@H](CC(=O)NCCc1ccccn1)C[C@@H]2C(=O)N1CCOCC1 | . | ? | . | . | . | .
Cc1ccc(Cl)cc1N1CCN(C(=O)c2nn(C)c3c2CS(=O)(=O)c2ccccc2-3)CC1 | . | 20.6µM | ? | / | / | 11.6µM
CCN(c1ccccc1)S(=O)(=O)c1ccc(NC(=O)c2nc(SC)ncc2Cl)cc1 | . | 12µM | ? | / | / | 21µM
CCOc1cc2c(c3c1C(c1ccccc1)N(S(=O)(=O)c1ccc(C)cc1)C3)C(=O)C=CC2=O (stereo unspecified) | ? | 0.517µM | ? | 6.51µM | 11.6µM | 0.581µM
O=[N+]([O-])c1ccc(C=NN2CCCCCC2)cc1 | . | ? | . | . | . | 18µM
CSc1nsc(SCC(=O)Nc2ccc(C(C)=O)cc2)n1 | . | . | . | .[9.24 µM] | . | .
CCOc1ccc(C2C(C#N)=C(C)NC3=C2C(=O)c2ccccc23)cc1 (stereo unspecified) | . | 21µM | ? | . | . | 15µM
COc1ccc(CC(=O)Nc2ccc3c(C)cc(=O)oc3c2)cc1OC | . | . | . | ? | . | .
SMILES | KB-3-1 cytotox | DT40 TDP1 CPT | KB-V1 MDR tox | HT1080NT lethal | HT1080 IDH1KD tx | TDP1 cell noCPT
Cc1ccccc1CNC(=O)c1ccc(Cn2c(SCc3ccccc3)nc3cccnc32)cc1 | . | ? | . | / | / | ?
COc1ccc(-n2cc(-c3ccc(OC)c(OC)c3)[nH]c2=S)cc1 | . | . | . | . | . | ?
CCOc1ccc(NC(=O)CN(C)C(=O)C(C)Oc2ccc(Cl)cc2)cc1OCC (stereo unspecified) | . | ? | . | . | . | ?
O=C(Nc1cccc(F)c1)C1CCCCC1 | . | . | ? | ? | . | .
O=C(O)c1cccc(S(=O)(=O)N2CCc3ccccc3C2)c1 | . | . | ? | . | . | .
CC(=O)NC12CC3CC(C1)CC(C(=O)N(C)CC(=O)Nc1cccc(F)c1)(C3)C2 | . | . | . | . | . | .
CCC(=O)Oc1c(C(=O)CC)cc2c(C)cc(=O)oc2c1C | . | ? | 16µM | . | . | ?
CCSc1ncc(Cl)c(C(=O)Nc2ccccc2)n1 | . | . | ? | . | . | .
CC(=O)c1ccc([N+](=O)[O-])c(CS(=O)(=O)c2ccccc2)c1 | . | . | . | . | . | .
CCOc1ccc(CCN2C(=S)N([C@@H](Cc3ccc(O)cc3)CN3CCC[C@@H]3CN3C(=S)NC[C@@H]3Cc3ccccc3)C[C@@H]2Cc2ccc(O)cc2)cc1 | ? | 3.66µM | . | ? | ? | 4.11µM
CC(=O)c1cc2c(cc1NC(=O)C1CN(C(C)=O)c3ccccc3O1)OCO2 (stereo unspecified) | . | 15µM | ? | . | . | 21µM
COc1cccc(NC(=O)CSC2=Nc3ccccc3C3=NC(CC(=O)NCc4ccc5c(c4)OCO5)C(=O)N23)c1 (stereo unspecified) | . | ? | . | / | / | ?
Cn1cc(-c2nc3cncnc3n(Cc3ccc(F)cc3)c2=O)c2ccccc21 | / | ? | / | / | / | .
CCOC(=O)C1=C(C)C(c2ccc(OC)cc2)NC(=O)N1 (stereo unspecified) | . | . | . | . | . | .
COC(=O)[C@H]1[C@H]2CC3c4[nH]c5ccccc5c4CCN3C[C@@H]2CC[C@@H]1O (stereo partly specified) | / | . | / | / | / | .
CNC(=O)/C(C#N)=C1/SC(Cc2ccc(F)cc2)C(=O)N1c1ccccc1 (stereo unspecified) | . | . | ? | . | . | .
C[C@@H]1CN([C@@H](C)CO)C(=O)c2cc(NC(=O)c3ccccc3)ccc2O[C@@H](C)CCCCO[C@@H]1CN(C)Cc1ccc(C(F)(F)F)cc1 | ? | 9.2µM | . | . | ? | 7.3µM
O=C(CNC(=O)c1cccc(F)c1)NC1CC1 | / | . | / | . | . | .

Bioassay records deposited in PubChem BioAssay by National Center for Advancing Translational Sciences (NCATS).
